Some test systems named below: NCI-H23 lung; NCI-H226 lung; NCI-H322M lung; HOP-62 NSCLC; NCI-H460 lung; HOP-92 NSCLC; NCI-H522 lung; A549/ATCC NSCLC; 786-0 renal; COLO 205 colon; DU-145 prostate; K-562 leukemia; MALME-3M melanoma; MDA-MB-231 breast; RXF 393 renal; SF-268 CNS; SF-295 CNS; SF-539 CNS; UACC-257 melanoma; M14 melanoma.
Common to all, as to assay: NCI-60 one-dose screen, 48 h (100 = growth as untreated, 0 = no growth, -100 = all killed)
Conditions in all cases: 10 µM unless noted

Molecules are shown by their SMILES. The panel holds about 83,000 compounds, 20% with a hit somewhere; the sample as a whole holds those more often.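 Cell lines were cultured in 96-well plates, exposed to a single compound concentration, and assessed for percent growth 48 hours later.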 Values without a mark were called inactive. Active and inactive are the calls of the source. The calls were made as follows: active = growth percent below 10; inactive = the rest.

In the case of `C(=C(\C1=NCCN1)n1ccc2ccccc21)/c1ccccc1`, the growth in the assay on NCI-H23 lung was 97%; in the assay with NCI-H226 lung, 93.5%; with NCI-H322M lung it was 97.7%; in the assay on HOP-62 NSCLC, 96.3%; with NCI-H460 lung it was 101%; in the assay on HOP-92 NSCLC, 78.7%. Besides, the growth in the assay on NCI-H522 lung was 89.7%; in the assay with A549/ATCC NSCLC, 99.9%; in the assay on 786-0 renal, 98.3%; in the assay on COLO 205 colon it was 107%; with DU-145 prostate, 103%; in the assay with K-562 leukemia, 96.7%. Moreover, the growth in the assay on MALME-3M melanoma was 93.4%; in the assay with MDA-MB-231 breast, 96.8%; in the assay with RXF 393 renal it was 89.9%; in the assay with SF-268 CNS it was 91.8%; in the assay on SF-295 CNS it was 99.3%; in the assay with SF-539 CNS, 99.5%. Further, the growth was 93.3% in the assay with UACC-257 melanoma and 91.4% in the assay with M14 melanoma.
In the case of `COc1cc(/C=C/C(=O)c2cccc(-n3cc(-c4ccc(Cl)cc4)[nH]c3=O)c2)ccc1O`, the growth was 97.5% with NCI-H23 lung; 101% in the assay on NCI-H226 lung; 92.6% with NCI-H322M lung; 130% in the assay with HOP-62 NSCLC; 93.7% in the assay with NCI-H460 lung; 56.9% with HOP-92 NSCLC. Moreover, the growth in the assay with NCI-H522 lung is 23.4%; in the assay on A549/ATCC NSCLC, 77.3%; with 786-0 renal it was 84.3%; in the assay on COLO 205 colon it was 124%; in the assay with DU-145 prostate, 78.1%; in the assay with K-562 leukemia, 17.9%. For the same molecule, the growth is 87.8% with MALME-3M melanoma; 86% in the assay on MDA-MB-231 breast; 23.7% in the assay with RXF 393 renal; 71.7% in the assay on SF-268 CNS; 76.7% with SF-295 CNS; 84.2% with SF-539 CNS. Besides, the growth is 68% with UACC-257 melanoma and 85.8% in the assay on M14 melanoma.
Consider `c1cc(OCCN2CCCC2)ccc1CNc1ccc2nc(CCC3CCCCC3)[nH]c2c1`, for which the growth was 81.9% in the assay on NCI-H23 lung; 51.3% with NCI-H226 lung; 78.2% with NCI-H322M lung; 57.8% in the assay with HOP-62 NSCLC; 52.6% in the assay with NCI-H460 lung; 25.3% in the assay with HOP-92 NSCLC. Besides, the growth in the assay with A549/ATCC NSCLC is 50.2%; in the assay with 786-0 renal, -60.1% (active); in the assay with COLO 205 colon, -73.9% (active); in the assay with DU-145 prostate it was 65.2%; with K-562 leukemia it was -11.7% (active); in the assay with MALME-3M melanoma, -83.7% (active). Also, the growth was 11.2% in the assay with MDA-MB-231 breast; 42.2% in the assay on RXF 393 renal; 58.3% in the assay with SF-268 CNS; -30% (active) with SF-295 CNS; -72.4% (active) with SF-539 CNS; -77.8% (active) with UACC-257 melanoma. Further, the growth in the assay with M14 melanoma is -86.9% (active).
Turning to `O=C(Cc1ccc(/C=C/C(=O)c2ncc[nH]2)cc1)Nc1cc(F)c(F)c(F)c1`, the growth was 32.2% in the assay on NCI-H23 lung; 95.2% with NCI-H226 lung; 72.8% in the assay with NCI-H322M lung; 90.6% with HOP-62 NSCLC; 28.2% in the assay on NCI-H460 lung; 116% in the assay with HOP-92 NSCLC. Further, the growth is 70.6% in the assay with A549/ATCC NSCLC; 8.88% (active) in the assay on 786-0 renal; 64.9% in the assay with COLO 205 colon; 18.7% in the assay on DU-145 prostate; 18.3% in the assay on K-562 leukemia; 93.7% in the assay with MALME-3M melanoma. Also, the growth in the assay with MDA-MB-231 breast is 41.4%; with RXF 393 renal, 13.1%; with SF-268 CNS it was 58.3%; in the assay with SF-295 CNS, 77.3%; with SF-539 CNS it was 5.66% (active); in the assay with UACC-257 melanoma it was 99.9%. In the assay with M14 melanoma, the growth was 85.2%.
`CC(C)(C)OC(=O)CN1CCc2c(sc3ncnc(N4CCN(c5ccc(F)cc5)CC4)c23)C1`: the growth in the assay with NCI-H23 lung is 88.2%; with NCI-H226 lung, 73.1%; in the assay on NCI-H322M lung, 83.6%; with HOP-62 NSCLC, 93.2%; in the assay with NCI-H460 lung it was 88.6%; in the assay with HOP-92 NSCLC, 84%. Besides, the growth was 82% in the assay on NCI-H522 lung; 90.3% in the assay on A549/ATCC NSCLC; 81.8% with 786-0 renal; 86.4% in the assay on COLO 205 colon; 90.1% in the assay with DU-145 prostate; 87.7% in the assay on K-562 leukemia. In addition, the growth was 90.6% in the assay with MALME-3M melanoma; 75.7% in the assay on MDA-MB-231 breast; 92.2% with RXF 393 renal; 81.9% in the assay on SF-268 CNS; 104% with SF-295 CNS; 81.6% with SF-539 CNS. Further, the growth in the assay with UACC-257 melanoma is 97.7%; in the assay on M14 melanoma, 98.4%.
Regarding `Cc1ccc2c(c1)nc(C)n2-c1ncnc2c1CC(C)c1cc(O)ccc1N2C` (stereo not given), the growth in the assay on NCI-H23 lung was 65.7%; in the assay with NCI-H226 lung, 74.1%; in the assay on NCI-H322M lung, 64%; in the assay on HOP-62 NSCLC, 37.8%; with NCI-H460 lung, 19.7%; in the assay on HOP-92 NSCLC, 24.7%. Besides, the growth in the assay on A549/ATCC NSCLC is 31%; in the assay on 786-0 renal, 33.4%; in the assay on COLO 205 colon it was 98.5%; in the assay on DU-145 prostate, 42.1%; in the assay with K-562 leukemia it was 14.8%; in the assay on MALME-3M melanoma it was 48.9%. Besides, the growth with MDA-MB-231 breast is 50.8%; in the assay with RXF 393 renal, 10.7%; in the assay with SF-268 CNS, 44.1%; in the assay with SF-295 CNS, 11.1%; in the assay on SF-539 CNS, 28.7%; in the assay with UACC-257 melanoma, 17.9%. Besides, the growth with M14 melanoma is 15%.
Regarding `Nc1ccc(Br)cc1C(F)(F)F`, the growth in the assay with NCI-H23 lung is 95.3%; in the assay with NCI-H226 lung it was 105%; in the assay on NCI-H322M lung, 119%; in the assay with HOP-62 NSCLC, 102%; in the assay with NCI-H460 lung, 111%; with HOP-92 NSCLC, 104%. The growth in the assay on A549/ATCC NSCLC was 102%; in the assay with 786-0 renal it was 105%; in the assay with COLO 205 colon it was 102%; with DU-145 prostate, 116%; with K-562 leukemia, 97.1%; with MALME-3M melanoma, 114%. For the same molecule, the growth was 103% in the assay with MDA-MB-231 breast; 116% in the assay on RXF 393 renal; 108% in the assay with SF-268 CNS; 119% in the assay with SF-295 CNS; 97% in the assay with SF-539 CNS; 104% in the assay with UACC-257 melanoma. The growth with M14 melanoma is 106%.
For `CS(=O)(=O)Nc1cc(-c2ccc3ncnc(Nc4ccc5c(cnn5Cc5ccccc5F)c4)c3c2)cnc1Cl`, the growth in the assay with NCI-H23 lung is 41.8%; in the assay with NCI-H226 lung, 66.7%; with NCI-H322M lung it was 62%; in the assay with HOP-62 NSCLC it was 40.3%; in the assay on NCI-H460 lung, 59.4%; with HOP-92 NSCLC, -21.4% (active). For the same molecule, the growth in the assay with A549/ATCC NSCLC is 71.3%; with 786-0 renal, 53.1%; with COLO 205 colon it was 59.4%; in the assay with DU-145 prostate, 51.9%; in the assay on K-562 leukemia, 57.3%; with MALME-3M melanoma, -7.51% (active). Besides, the growth with MDA-MB-231 breast is 36.1%; with RXF 393 renal it was 20.2%; in the assay on SF-268 CNS it was 24.3%; in the assay on SF-295 CNS, 60.9%; with SF-539 CNS, 34.5%; in the assay with UACC-257 melanoma, 52.9%. Further, in the assay with M14 melanoma, the growth was 39.1%.

Values taken from PubChem BioAssay (NCI).
